# Screening results deposited in PubChem BioAssay by National Center for Advancing Translational Sciences (NCATS).
# This is a sample that favours compounds with a hit; in the whole collection about 1.5% have one here.
# FEN1 inhibitor = human FEN1 inhibition | P39748 | Recombinant FEN1 flap cleavage, fluorescence, 15 min | Potency, µM (titrated, usually from 114 µM), usual class: inhibitors | 390,000 tested, 0.35% active; further: nearly all actives have a fitted effect of over 65% in size
# Target sequence (P39748 whole entry, looked up): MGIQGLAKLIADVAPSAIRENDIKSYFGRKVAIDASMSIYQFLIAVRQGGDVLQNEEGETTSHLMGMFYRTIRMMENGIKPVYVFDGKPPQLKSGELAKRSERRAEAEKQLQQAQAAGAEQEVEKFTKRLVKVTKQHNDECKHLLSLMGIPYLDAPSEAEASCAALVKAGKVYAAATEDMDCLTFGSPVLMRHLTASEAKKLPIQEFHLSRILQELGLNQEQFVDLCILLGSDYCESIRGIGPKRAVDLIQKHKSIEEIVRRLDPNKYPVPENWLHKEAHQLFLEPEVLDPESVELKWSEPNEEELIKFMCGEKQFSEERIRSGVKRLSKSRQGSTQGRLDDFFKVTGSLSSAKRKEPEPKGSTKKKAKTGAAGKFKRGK
#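 Recombinant FEN1 (10 nM) was preincubated with pin-transferred compounds for 15 min at room temperature, then flap DNA substrate (50 nM final) was added. Plates were read at 0 and 15 min, and normalized concentration–response data were fitted to a four-parameter Hill equation.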
# RECQ1 helicase = RECQ1 (human) helicase inhibition; P46063; RECQ1 DNA unwinding, red fluorescence kinetic read; Potency, µM (top dose mostly 57.3 µM), actives largely listed as inhibitors; 240,000 tested, 0.54% active; AID 2549; further: nearly all actives have a fitted effect of over 30% in size
#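 50 nM RECQ1T1 preincubated 15 min with compound in Tris pH 8.0 buffer with MgCl2, DTT, Tween-20 and 2.5 ug/ml poly(dI-dC); started with 200 nM TAMRA/BHQ-2 forked duplex and 2 mM ATP. Unwinding read as fluorescence (525/598 nm), two reads 2 h apart.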
# WRN inhibitor = WRN helicase (human) inhibition. AID 651768. 360,000 tested, 0.46% active. Potency, µM (highest dose often 114 µM), usual class: inhibitors. WRN helicase unwinding, fluorescent forked duplex, kinetic. Q14191; further: nearly all actives have a fitted effect of over 55% in size
#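 Screening of the MLSMR collection measured strand separation of a quenched forked DNA duplex (100 nM) by 20 nM WRN with 2 mM ATP, all final. Compounds were preincubated with enzyme 15 min at room temperature.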
# APEX1 inh = APE1 (human) endonuclease inhibition; 350,000 tested, 0.35% active; P27695; Potency, µM (highest dose often 65.8 µM), usual class: inhibitors; recombinant APE1, TAMRA/BHQ-2 abasic DNA cleavage fluorescence; further: nearly all actives have a fitted effect of over 55% in size
# Target sequence (P27695 whole entry, looked up): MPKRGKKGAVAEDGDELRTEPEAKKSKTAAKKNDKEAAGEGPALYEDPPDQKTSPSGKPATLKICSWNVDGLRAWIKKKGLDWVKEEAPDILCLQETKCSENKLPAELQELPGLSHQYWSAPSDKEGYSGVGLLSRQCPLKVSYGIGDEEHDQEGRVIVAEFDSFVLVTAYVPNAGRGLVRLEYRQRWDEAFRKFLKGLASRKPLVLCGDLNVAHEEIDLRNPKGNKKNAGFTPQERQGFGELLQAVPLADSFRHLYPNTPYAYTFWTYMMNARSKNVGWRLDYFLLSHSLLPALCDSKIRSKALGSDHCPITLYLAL
#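 Endonuclease cleavage of a quenched abasic-site DNA duplex (50 nM) by APE1 (0.75 nM) was tracked by TAMRA dequenching. Compounds were preincubated with enzyme 15 min at room temperature; data normalized to buffer-only and DMSO wells plus NSC13755 control.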
# BLM helicase inh = Bloom syndrome helicase (human) inhibition; P54132; recombinant BLM DNA unwinding, fluorescence dequenching; Potency, µM (titrated, usually from 56.1 µM), actives largely listed as inhibitors; 350,000 tested, 0.2% active; further: nearly all actives have a fitted effect of over 35% in size
# PI5P4K alpha inh = PI5P4K alpha (human) kinase inhibition; PI5P4Kalpha enzyme, ADP-Glo luminescence, 60 min; active compounds read low; 330,000 tested, 1.2% active; AID 652105; max response, %; active means max response of -50% or lower; inconclusive means between -30% and -50%; inactive means -30% or higher; further: value at the top dose of about 77 µM
#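 Reactions run in 0.038 M HEPES pH 7.4, 0.28 mM EGTA, 0.1% CHAPS and 5% DMSO, with PI5P4Kalpha, substrate, compound and 5 microM ATP final, one hour at room temperature. Readout is ADP-Glo luminescence.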
# Hits are given with their value; i = inactive; ? = inconclusive; nt = no result given; ! = a repeat was not active; [ ] = remark or other dose. Unless noted, the call rests on the fitted dose curve; in most records, active means well fitted curve in the direction sought with a large enough effect; inconclusive means small, poorly fitted or top-dose-only effect, or another doubt; inactive means no such curve, though single readings can be large; an effect the other way counts as inactive or inconclusive.
SMILES,FEN1 inhibitor,RECQ1 helicase,WRN inhibitor,APEX1 inh,BLM helicase inh,PI5P4K alpha inh
O=S(=O)(/N=C(/Sc1ccc(Cl)cc1)c1ccccc1)c1ccccc1,79µM,nt,nt,nt,nt,nt
COc1ccccc1OCCOCCN1CCCC1,i,nt,i,i,i,i
COc1ccccc1Nc1nnc(SCC(=O)N2CCCC2=O)s1,i,i,i,i,i,nt
O=C(Nc1ccc(C(=O)Nc2ccc(C(=O)Nc3ccc(S(=O)(=O)O)c4cc(S(=O)(=O)O)cc(S(=O)(=O)O)c34)cc2)cc1)Nc1ccc(C(=O)Nc2ccc(C(=O)Nc3ccc(S(=O)(=O)O)c4cc(S(=O)(=O)O)cc(S(=O)(=O)O)c34)cc2)cc1,nt,6.31µM,nt,7.94µM,i,nt
CC[C@H](C)[C@H](NC(=O)CNC(=O)[C@H](CC(C)C)NC(=O)[C@H](CC(C)C)NC(=O)[C@H](CCC(N)=O)NC(=O)[C@H](CCC(N)=O)NC(=O)[C@H](CC(=O)O)NC(=O)[C@H](CCCCN)NC(=O)[C@H](CC(C)C)NC(=O)[C@H](Cc1ccc(O)cc1)NC(=O)[C@H](CCCNC(=N)N)NC(=O)[C@H](CCC(=O)O)NC(=O)[C@@H](NC(=O)[C@H](C)NC(=O)[C@H](CC(C)C)NC(=O)[C@@H](NC(=O)[C@@H](N)CCCNC(=N)N)[C@@H](C)CC)C(C)C)C(=O)N[C@@H](Cc1c[nH]c2ccccc12)C(=O)NCC(=O)N[C@@H](CS)C(=O)N[C@@H](CO)C(=O)O,nt,i,nt,i,i,nt
CCN(CC)CCn1c2ccccc2c2nc3ccccc3nc21,25.1µM,nt,i[11.6 µM],i,i,i
Cc1ccc(-c2csc3ncn(CC#N)c(=O)c23)cc1C,?,nt,i[11.6 µM],i,i,-91
CCOC(=O)N1CCc2c(sc3[nH]c(=S)[nH]c(=S)c23)C1,i,i,i,i,i,-66.9
CCc1ccc(S(=O)(=O)c2cnc3ccc(OC)cc3c2N2CCCC(C)C2)cc1 (configuration not stated),i,nt,nt,nt,i,nt
Cc1c(NC(=S)N/N=C/c2ccc(O)cc2)c(=O)n(-c2ccccc2)n1C,i,i,i,i,i,nt
O=C(O)c1cc(NN=Nc2cccc(S(=O)(=O)O)c2)cc([N+](=O)[O-])c1,i,nt,i,i,i,-55
O=C(N/N=C/c1ccco1)C1CC1c1ccccc1 (configuration not stated),i,i,i,?,i,-50.3
C=CCOc1ccc(Br)cc1/C=N/O,i,i,i,i,i,i
O=C(CSc1nc2sc3c(c2c(=O)n1-c1ccccc1)CCCC3)N/N=C/c1ccccc1C(=O)O,50µM,nt,i,11µM,?,i
CC[C@@]1([C@@H]2O[C@@H]([C@H]3O[C@@](O)(CO)[C@H](C)C[C@@H]3C)C[C@@H]2C)CC[C@H]([C@]2(C)CC[C@]3(C[C@H](O)[C@@H](C)[C@@H]([C@@H](C)[C@@H](OC)[C@H](C)C(=O)O)O3)O2)O1 (stereo in doubt),nt,nt,nt,i,nt,nt
COc1cc(-c2ccc(Nc3ccccc3C(=O)O)c(OC)c2)ccc1Nc1ccccc1C(=O)O,?,?,31.6µM,i,i,-89.2
CN(C)c1ccc(/C=C/c2nc3ccccc3s2)cc1,50.1µM!,i,i,i,i,i
CCOC(=O)c1oc2nc(C(C)C)c3c(c2c1N)CC(C)(C)OC3,i,i,i,i,i,i
O=C(N/N=C/c1ccccn1)c1cc(-c2cccc3ccccc23)n[nH]1,i,i,i,i,i,i
CC(C)(C)OC(=O)C[C@@H]1C/C=C\C[C@@H](CC(=O)N(CCO)Cc2ccccc2)C(=O)N[C@H](C(C)(C)C)COC1=O,i,nt,i,11.9µM,nt,i
O=S1(=O)C2CC3CCC2(CN1Cc1ccccc1)O3 (configuration not stated),i,i,nt,i,i,nt
O=C(NNc1cccc(Cl)n1)c1ccccc1CC[N+](=O)[O-],i,i,?,i,i,-78.1
O=C(N/N=C/c1c[nH]c2ccccc12)c1cc(Cl)ccc1O,i,nt,i,i,i,-54.5
COc1cccc(Nc2ccccc2C(=O)O)c1,i,i,i,i,i,i
Cc1cc(/C=C2\SC(=S)NC2=O)c(C)n1-c1ccccc1,i,i,i,i,i,-83
SMILES,FEN1 inhibitor,RECQ1 helicase,WRN inhibitor,APEX1 inh,BLM helicase inh,PI5P4K alpha inh
O=S(=O)(CCc1ccccc1)c1nnnn1-c1ccc(F)cc1Br,nt,i,nt,i,i,nt
Cc1nc(-c2cccc(NC(=O)Nc3ccc([N+](=O)[O-])cc3)c2)no1,i,nt,nt,nt,i,nt
c1csc(-c2nn[nH]n2)c1,i,i,i,i,i,i
C=CCn1c(SCC(=O)Nc2ccccc2-c2ccccc2)nc2cc(C(=O)O)ccc2c1=O,i,i,i,i,i,-54.5
O=[N+]([O-])c1cc(-c2ccc(/C=N\n3cnnc3)o2)cc([N+](=O)[O-])c1,i,nt,i,i,i,-59
C#Cc1ccc2c(c1)C(=O)N(C)Cc1c(C(=O)OCCCOC(=O)c3ncn4c3CN(C)C(=O)c3cc(C#C)ccc3-4)ncn1-2,nt,i,nt,i,i,nt
Cc1ccc(C(=O)O)cc1N=Cc1cc(Br)cc(Br)c1O,i,i,?,i,i,-56
Cc1cccc(-c2nc3c(cnn3-c3ccccc3)c(=O)n2-c2cccc(Cl)c2)c1,i,nt,nt,nt,i,nt
CCOc1ccc(NC(=O)CSc2nnc3c(n2)[nH]c2ccc(S(=O)(=O)N4CCCCC4)cc23)cc1,i,nt,nt,nt,nt,nt
Cc1cc(/C=C2\SC(=S)NC2=O)c(C)n1-c1ccc(O)cc1,i,?,?,i,i,-83
Cc1ccccc1OCc1nnc(SCc2cc(=O)c3cccc(F)c3[nH]2)n1C,i,nt,nt,nt,i,nt
COc1ccc(-n2c(Cc3cccn3C)nnc2SCC(=O)N2CCCc3ccccc32)cc1,i,15.8µM,i,i,i,nt
CCCCCCCCCCN1CCOCCOCCN(CCCCCCCCCC)CCOCCOCC1,nt,i,nt,i,i,nt
O=C(O)COc1ccccc1C=NNC(=O)c1ccc(NS(=O)(=O)c2cccs2)cc1,i,nt,i,i,nt,-57
CC1Cc2cc(/C=C3/SC(=S)NC3=O)ccc2O1 (configuration not stated),i,i,i,i,i,-94
O=C(NCc1ccccc1)C(c1cc2ccccc2o1)n1c(=O)c(-c2ccco2)nc2ccccc21 (configuration not stated),nt,nt,i,nt,nt,?
COc1cc(C2Oc3cc(C4Oc5cc(O)cc(O)c5C(=O)C4O)ccc3OC2CO)ccc1O (configuration not stated),i,i,i,i,i,i
CCn1c(=O)cc(OCC(=O)N2CCN(c3ccc(C)cc3)C(C)C2)c2ccccc21 (configuration not stated),i,nt,nt,nt,i,nt
CC1=CCc2c(cc3oc(C)cc(=O)c3c2O)OC1,nt,i,nt,i,i,nt
Cc1cc(N2C(=O)C(O)=C(C(=O)c3ccco3)C2c2cccc(Oc3ccccc3)c2)no1 (configuration not stated),i,nt,i,i,i,-68
CCC(CO)n1c(SCc2cc([N+](=O)[O-])cc3c2OCOC3)nc2ccccc2c1=O (configuration not stated),i,i,i,i,i,i
ON=C1c2cc(OCCN3CCCCC3)ccc2-c2ccc(OCCN3CCCCC3)cc21,31.6µM,nt,i,?,i,i
CC1=C(C#N)C(=O)N(C2CCS(=O)(=O)C2)C(=O)/C1=C\c1ccc(C)o1 (configuration not stated),nt,22.4µM,nt,17.8µM,?,nt
N[C@@H]1CCN(O)C1=O,nt,i,nt,3.55µM!,i,nt
C=CC(C)(C)c1[nH]c2ccccc2c1C1=C(O)C(=O)C(c2c[nH]c3c(CC=C(C)C)cccc23)=C(O)C1=O,nt,10µM,nt,20µM,6.31µM,nt
SMILES,FEN1 inhibitor,RECQ1 helicase,WRN inhibitor,APEX1 inh,BLM helicase inh,PI5P4K alpha inh
COC(=O)CC1=NN(c2ccccc2)C(=O)/C1=C\c1ccc(OC)cc1,i,i,50µM,i,i,i
Oc1ccc(/C=N/NC(=S)Nc2cccnc2)c(O)c1O,4.47µM,3.55µM,10µM,0.794µM,i,-96.4
CCOc1ccc(Nc2ccc(N)c(S(=O)(=O)O)c2)cc1,i,nt,?,nt,nt,-59.8
C=CCNS(=O)(=O)c1cccc2cc(C(=O)O)c(O)cc12,i,i,i,i,i,-57
O=C(c1c(O)cc(O)cc1O)C1c2c(cc(O)c3c2O[C@H](c2ccc(O)cc2)[C@@H](O)C3)OC1c1ccc(O)cc1 (some centres not stated),?,nt,?,i,nt,?
O=C(O)[C@H](O)[C@@H](O)[C@H](O[C@@H]1O[C@H](CO)[C@H](O)[C@H](O)[C@H]1O)[C@H](O)CO,nt,nt,nt,i,nt,nt
